# Reference: PubChem BioAssay (NCI)
# Compounds without any hit were thinned out: in the full panel of roughly 83,000, 20% have a hit.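 Percent growth is the endpoint: 0 to 100 indicates growth inhibition (40 means 60% inhibition), 0 means no net growth, and negative values indicate cell death.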 The source made the active and inactive calls. Rule for the calls: active = growth percent below 10; inactive = the rest.
# Tested on: ACHN renal
# Assay: NCI-60 one-dose screen, 48 h (100 = growth as untreated, 0 = no growth, -100 = all killed)
# Conditions: 10 µM unless noted
row,Structure (SMILES),growth
1,COc1ccc2c(CCCCC(c3ccccc3)c3ccccc3)c3[n+](cc2c1OC)CCc1cc2c(cc1-3)OCO2,-19.1% (active)
2,CCN1CCN(c2cc(C)nc(N(CCCNc3ccnc4cc(Cl)ccc34)Cc3ccc4c(c3)OCO4)n2)CC1,-0.628% (active)
3,O=C(Nc1ccc(C(=O)Nc2ccc(C3=NCCCN3)cc2)cc1)Nc1ccc(C2=NCCCN2)cc1,86% (inactive)
4,CCOC(=O)C1=C(C)N=C2Sc3cc(OC(F)(F)F)ccc3N2[C@H]1c1ccccn1,32.8% (inactive)
5,Nc1c2c(c(O)c3c1=C(CO)C=N3)=NCCS2,0.734% (active)
6,C[C@@H](C[C@H](CCO)c1cc(C(F)(F)F)cc(C(F)(F)F)c1)c1ccc2ccccc2c1,98.7% (inactive)
7,CN(N)c1nc2sc3c(c2c(=O)[nH]1)CCCC3,107% (inactive)
8,Cc1cc(N(CCNc2ccnc3cc(Cl)ccc23)Cc2ccc3c(c2)OCO3)nc(N2CCN(C)CC2)n1,-20.6% (active)
9,C[N+](C)(CCOC(c1ccccc1)c1ccccc1)CC(=O)OCc1ccccc1,111% (inactive)
10,CC1(/C=N/NC(N)=S)NC(=O)NC1=O (centres undefined),108% (inactive)
11,[2H]C1([2H])[C@H](C)O[C@H](C)C([2H])([2H])N1c1ccc(NC(=O)c2cccc(-c3ccc(OC(F)(F)F)cc3)c2C)cn1,78.1% (inactive)
12,N#Cc1cc2[nH]c3ccc(OC(F)(F)F)cc3c2oc1=O,84.4% (inactive)
13,COc1ccc2c(c1OC)C(=O)O[C@@H]2[C@H]1c2c(c(C#CC#Cc3ccc(F)c(F)c3)c3c(c2OC)OCO3)CCN1C,95% (inactive)
14,CCC1(/C=N/NC(N)=S)NC(=O)NC1=O (centres undefined),109% (inactive)
15,CC(C)C1CCC(C)C(C2(C#N)C(N)=NC(N)=C2C#N)C1=O (centres undefined),107% (inactive)
16,NC(=O)c1n[nH]n2c1nc(=O)c1c3c(sc12)CCCC3,111% (inactive)
17,CCOC(=O)C1=C(C)NC(=O)NC1c1cc(=O)oc2ccc(C)cc12 (centres undefined),114% (inactive)
18,C=CC(=O)N(C)[C@H]1C[C@H]2OC(C)(C1OC)n1c3ccccc3c3c4c(c5c6ccccc6n2c5c31)C(=O)NC4 (some centres undefined),12.9% (inactive)
19,Cc1cc2c(-c3nc4ccccn4c3Nc3cccc4ccccc34)c(O)c(O)cc2c(O)c1-c1c(C)cc2c(-c3nc4ccccn4c3Nc3cccc4ccccc34)c(O)c(O)cc2c1O,49.2% (inactive)
20,N#CC1(C#N)C(c2cccs2)NC(c2cccs2)C1(C#N)C#N (centres undefined),102% (inactive)

row,Structure (SMILES),growth
1,CC1CCC(n2cnc3c(Cl)ncnc32)O1 (centres undefined),104% (inactive)
2,Oc1ccc(/C=N/Nc2nnc(N/N=C/c3ccc(O)cc3O)c3ccccc23)c(O)c1,-3.24% (active)
3,CCc1ccc(/C=C/c2ccc(O)c3ncccc23)[n+](C)c1,89.3% (inactive)
4,COc1ccc(OC)c(NC2=C(SCCc3ccccc3)C(=O)c3ccccc3C2=O)c1,77.2% (inactive)
5,CCN1/C(=C/C=C/c2n(-c3ccccc3)c3ccc(-c4nc5ccccc5s4)cc3[n+]2CC)N(c2ccccc2)c2ccc(-c3nc4ccccc4s3)cc21,-3.27% (active)
6,COC(=O)c1[nH]cnc1/N=N/N(C)CCO,103% (inactive)
7,O=C1CC(c2ccc(Cl)cc2)c2ncn(-c3cccc(Cl)c3)c2N1 (centres undefined),52.6% (inactive)
8,COC(=O)CC[C@@H](C)[C@H]1CC[C@H]2C3CC[C@@H]4C[C@@H]5CC[C@]4(C)[C@@]3(O5)[C@H](Br)[C@@H](Br)[C@]12C (some centres undefined),96.8% (inactive)
9,CC(=O)OCCC/C(=C\c1ccc2ccccc2c1)[N+](=O)[O-],-92.6% (active)
10,COc1cc(-c2cc(-c3ccc(Nc4ccnc5cc(Cl)ccc45)cc3)nc(N3CCOCC3)n2)cc(OC)c1OC,16.7% (inactive)
11,CCOC(=O)Sc1ncnc2nc[nH]c12,70% (inactive)
12,COc1cc2c3c(c1)nc(C)n3CCC2,108% (inactive)
13,CCCCCCCC(=O)SCC/C=C/[C@@H]1CC(=O)NCc2cccc(n2)C2=N[C@@](C)(CS2)C(=O)N[C@@H](C(C)C)C(=O)N1,59.6% (inactive)
14,COc1ccc2c(CCc3ccc(Cl)cc3)c3[n+](cc2c1OC)CCc1cc2c(cc1-3)OCO2,94.6% (inactive)
15,CC(=O)C(C(C)=O)C(c1ccccc1)C(C(C)=O)C(C)=O,106% (inactive)
16,Cc1ccc(NC(=O)NC(=O)CSc2nc3ccccc3nc2C)cc1,75.6% (inactive)
17,Cc1cc(N(CCNc2ccnc3cc(Cl)ccc23)Cc2ccc3c(c2)OCO3)nc(N2CCCC2)n1,-49.1% (active)
18,O=C(Nc1ccc(C2=NCCCN2)cc1)c1ccc(C(=O)Nc2ccc(C3=NCCCN3)cc2)nc1,107% (inactive)
19,COC(=O)C1=C(C(=O)OC)C23C=C(C)C1C2=C(C)C1(CC1)[C@@](C)(O)C3=O (some centres undefined),3.21% (active)

# Tested on: CAKI-1 renal
# Assay: as above
# Conditions: 10 µM unless noted
row,Structure (SMILES),growth
1,COc1ccc2c(CCCCC(c3ccccc3)c3ccccc3)c3[n+](cc2c1OC)CCc1cc2c(cc1-3)OCO2,16.6% (inactive)
2,CCOC(=O)C1=C(C)N=C2Sc3cc(OC(F)(F)F)ccc3N2[C@H]1c1ccccn1,27.9% (inactive)
3,CC1(/C=N/NC(N)=S)NC(=O)NC1=O (centres undefined),96.7% (inactive)
4,COc1ccc2c(c1OC)C(=O)O[C@@H]2[C@H]1c2c(c(C#CC#Cc3ccc(F)c(F)c3)c3c(c2OC)OCO3)CCN1C,86.6% (inactive)
5,CCC1(/C=N/NC(N)=S)NC(=O)NC1=O (centres undefined),94.1% (inactive)
6,COc1ccc(OC)c(NC2=C(SCCc3ccccc3)C(=O)c3ccccc3C2=O)c1,63.7% (inactive)
7,O=C1CC(c2ccc(Cl)cc2)c2ncn(-c3cccc(Cl)c3)c2N1 (centres undefined),75.3% (inactive)
8,COC(=O)CC[C@@H](C)[C@H]1CC[C@H]2C3CC[C@@H]4C[C@@H]5CC[C@]4(C)[C@@]3(O5)[C@H](Br)[C@@H](Br)[C@]12C (some centres undefined),80.3% (inactive)
9,CCCCCCCC(=O)SCC/C=C/[C@@H]1CC(=O)NCc2cccc(n2)C2=N[C@@](C)(CS2)C(=O)N[C@@H](C(C)C)C(=O)N1,82.3% (inactive)
10,COc1ccc2c(CCc3ccc(Cl)cc3)c3[n+](cc2c1OC)CCc1cc2c(cc1-3)OCO2,99.2% (inactive)
